Measured values reported in PubChem BioAssay (NCATS).
Records with an inconclusive call do not appear. Calls of active or inactive are those of the source. The call rests on the fitted dose curve; in most records, active means well fitted curve in the direction sought with a large enough effect; inconclusive means small, poorly fitted or top-dose-only effect, or another doubt; inactive means no such curve, though single readings can be large; an effect the other way counts as inactive or inconclusive.

Tests used:
CRL-7250 = normal cell line; assay: Cytotoxic Profiling of Annotated Libraries Using Quantitative High-Throughput Screening (AID 1296008); conditions: Five cell lines viability, CellTiter-Glo ATP luminescence, 48-72 h; max response: hits give low values; further: nearly all actives have a fitted effect of over 60% in size; on max response: on the % scale 0 is the no-effect control and ±100 the full control effect
How it was run: (§1)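 Cells exposed to compounds for 48 or 72 hr at 37 degrees Celsius. Viability read as ATP-coupled luminescence with CellTiter-Glo after 10 min at room temperature.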

HEK293 = assay: as above; conditions: Five cell lines viability, CellTiter-Glo ATP luminescence, 48-72 h; max response: hits give low values
How it was run: as §1

HaCat = assay: as above; conditions: Five cell lines viability, CellTiter-Glo ATP luminescence, 48-72 h; max response: hits give low values
How it was run: as §1

KB-3-1 = assay: as above; conditions: Five cell lines viability, CellTiter-Glo ATP luminescence, 48-72 h; max response: hits give low values
How it was run: as §1

NIH3T3 [1] = assay: as above; conditions: Five cell lines viability, CellTiter-Glo ATP luminescence, 48-72 h; max response: hits give low values
How it was run: as §1

HEK293T = assay: qHTS assay to identify novel small-molecules to repurpose for Merkel cell carcinoma treatment (AID 1296009); conditions: MCC and control cell lines, CellTiter-Glo viability, 72 h; series mostly up to 44.8 µM; further: nearly all actives have a fitted effect of over 60% in size
How it was run: (§2)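 Dose-response viability screen; 72 hr exposure at 37 degree celsius; CellTiter-Glo added, 10 min room temperature, luminescence read; RLUs scaled between no-cell and DMSO wells.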

NIH3T3 [2] = assay: as above; conditions: MCC and control cell lines, CellTiter-Glo viability, 72 h; at 44.8 µM (top of the series) unless noted
How it was run: as §2

C33A = assay: Primary qHTS to identify gynecologic anti-cancer compounds using libraries of approved drugs and bioactive compounds (AID 1345084); conditions: Gynecologic cancer cell panel viability, ATPlite luminescence, 48 h; series mostly up to 57.5 µM; further: on the % scale 0 is the no-effect control and ±100 the full control effect; nearly all actives have a fitted effect of over 55% in size
How it was run: (§3)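 Cell viability after 48 h drug treatment, ATPlite luminescence readout; five doses.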

CAOV3 = assay: as above; conditions: Gynecologic cancer cell panel viability, ATPlite luminescence, 48 h; series mostly up to 57.5 µM
How it was run: as §3

CASKI = assay: as above; conditions: Gynecologic cancer cell panel viability, ATPlite luminescence, 48 h; series mostly up to 57.5 µM
How it was run: as §3

Es-2 = assay: as above; conditions: Gynecologic cancer cell panel viability, ATPlite luminescence, 48 h; series mostly up to 57.5 µM
How it was run: as §3

HeLa = assay: as above; conditions: Gynecologic cancer cell panel viability, ATPlite luminescence, 48 h; series mostly up to 57.5 µM
How it was run: as §3

COc1cc(/C=C/C(=O)OC(C)(C)C(OC2OC(CO)C(O)C(O)C2O)C(=O)OCc2ccc(OC3OC(CO)C(O)C(O)C3O)cc2)ccc1O (stereo unspecified)
inactive: max response (CRL-7250) -9.61% | outcome (HEK293) | max response (HaCat) 3.1% | max response (KB-3-1) 5.7% | outcome (NIH3T3 [1]) | Potency (HEK293T) | outcome (NIH3T3 [2]) inactive [at 17.4 µM] | Potency (C33A) | Potency (CAOV3) | Potency (CASKI) | Potency (Es-2) | Potency (HeLa)

CC1CCC2C(C)(C)C(O)CCC2(C)C12Cc1c(O)cc3c(c1O2)CN=C3N (stereo unspecified)
inactive: max response (CRL-7250) -3.95% | outcome (HEK293) | max response (HaCat) 3.03% | max response (KB-3-1) 2.69% | outcome (NIH3T3 [1]) | Potency (HEK293T) | outcome (NIH3T3 [2]) | Potency (C33A) | Potency (CAOV3) | Potency (CASKI) | Potency (Es-2) | Potency (HeLa)

COC(=O)[C@H](OC(C)=O)[C@H]1C(C)(C)C(=O)[C@H]2CC3=C4CC(=O)O[C@@H](c5ccoc5)[C@]4(C)CCC3[C@@]1(C)C2=O (stereo partly specified)
inactive: max response (CRL-7250) -5.81% | outcome (HEK293) | max response (HaCat) -1.64% | outcome (KB-3-1) | outcome (NIH3T3 [1]) | Potency (HEK293T) | outcome (NIH3T3 [2]) inactive [at 17.4 µM] | Potency (C33A) | Potency (CAOV3) | Potency (CASKI) | Potency (Es-2) | Potency (HeLa)

COc1cc(/C=C/C(=O)O[C@H]2[C@H](O)[C@@H](CO)O[C@@]2(CO)O[C@H]2O[C@H](COC(=O)c3ccc(O)cc3)[C@@H](O)[C@H](O)[C@H]2O)cc(OC)c1OC
inactive: outcome (CRL-7250) | outcome (HEK293) | max response (HaCat) 4.76% | max response (KB-3-1) 3.54% | outcome (NIH3T3 [1]) | Potency (HEK293T) | outcome (NIH3T3 [2]) inactive [at 17.4 µM] | Potency (C33A) | Potency (CAOV3) | Potency (CASKI) | Potency (Es-2) | Potency (HeLa)

C[C@]12CCC(=O)C=C1[C@@H](O)C[C@@H]1[C@@H]2[C@@H](O)C[C@@]2(C)[C@H]1CC[C@]2(O)C(=O)CO
inactive: outcome (CRL-7250) | outcome (HEK293) | max response (HaCat) 1.59% | max response (KB-3-1) 8.45% | outcome (NIH3T3 [1]) | Potency (HEK293T) | outcome (NIH3T3 [2]) | Potency (C33A) | Potency (CAOV3) | Potency (CASKI) | Potency (Es-2) | Potency (HeLa)

CC1=CC(=O)CC(C)(CO[C@@H]2O[C@H](CO)[C@@H](O)[C@H](O)[C@H]2O)C1(O)/C=C/C(C)=C/C(=O)O (stereo partly specified)
inactive: outcome (CRL-7250) | outcome (HEK293) | max response (HaCat) -0.434% | outcome (KB-3-1) | outcome (NIH3T3 [1]) | Potency (HEK293T) | outcome (NIH3T3 [2]) inactive [at 17.4 µM] | Potency (C33A) | Potency (CAOV3) | Potency (CASKI) | Potency (Es-2) | Potency (HeLa)

C=C(C)[C@@H]1CC[C@](C)(O)[C@@H](OC(=O)c2ccccc2)C1
inactive: outcome (CRL-7250) | outcome (HEK293) | max response (HaCat) -0.346% | max response (KB-3-1) 2.9% | outcome (NIH3T3 [1]) | Potency (HEK293T) | outcome (NIH3T3 [2]) | Potency (C33A) | Potency (CAOV3) | Potency (CASKI) | Potency (Es-2) | Potency (HeLa)

CC(C)C1=CC2=CCC3[C@](C)(CCC[C@@]3(C)C(=O)O)C2CC1=O (stereo partly specified)
inactive: outcome (CRL-7250) | outcome (HEK293) | max response (HaCat) 1.19% | max response (KB-3-1) 8.65% | outcome (NIH3T3 [1]) | Potency (HEK293T) | outcome (NIH3T3 [2]) | Potency (C33A) | Potency (CAOV3) | Potency (CASKI) | Potency (Es-2) | Potency (HeLa)

COc1cc([C@@H]2Oc3c(OC)cc(CCCO)cc3[C@@H]2CO[C@@H]2O[C@H](CO)[C@@H](O)[C@H](O)[C@H]2O)ccc1O
inactive: outcome (CRL-7250) | outcome (HEK293) | max response (HaCat) -11.2% | max response (KB-3-1) 9.39% | outcome (NIH3T3 [1]) | Potency (HEK293T) | outcome (NIH3T3 [2]) inactive [at 17.4 µM] | Potency (C33A) | Potency (CAOV3) | Potency (CASKI) | Potency (Es-2) | Potency (HeLa)

C=C1CC2C3(C)C(O)CC(=O)C(C)(C)C3C(OC(C)=O)C(OC(C)=O)C2(C)C2C(=O)OC(C)(C(=O)OC)C(=O)C12C (stereo unspecified)
inactive: outcome (CRL-7250) | outcome (HEK293) | max response (HaCat) 3.78% | max response (KB-3-1) 5.29% | outcome (NIH3T3 [1]) | Potency (HEK293T) | outcome (NIH3T3 [2]) inactive [at 17.4 µM] | Potency (C33A) | Potency (CAOV3) | Potency (CASKI) | Potency (Es-2) | Potency (HeLa)

CC1C/C=C/C=C\CCCCC(O)C/C=C/C(=O)O1 (stereo unspecified)
inactive: max response (CRL-7250) 4.17% | outcome (HEK293) | max response (HaCat) -3.25% | max response (KB-3-1) 1.87% | outcome (NIH3T3 [1]) | Potency (HEK293T) | outcome (NIH3T3 [2]) | Potency (C33A) | Potency (CAOV3) | Potency (CASKI) | Potency (Es-2) | Potency (HeLa)

CC(/C=C/[C@]1(O)[C@@]2(C)CO[C@@]1(C)C[C@@H](O)C2)=C\C(=O)O[C@@H]1O[C@H](CO)[C@@H](O)[C@H](O)[C@H]1O
inactive: outcome (CRL-7250) | outcome (HEK293) | max response (HaCat) -14.2% | outcome (KB-3-1) | outcome (NIH3T3 [1]) | Potency (HEK293T) | outcome (NIH3T3 [2]) inactive [at 17.4 µM] | Potency (C33A) | Potency (CAOV3) | Potency (CASKI) | Potency (Es-2) | Potency (HeLa)

C/C(=C\CCC(C(=O)O)C1CCC2(C)C3=C(CCC12C)C1(C)CCC(=O)C(C)(C)C1CC3)C(=O)O (stereo unspecified)
inactive: max response (CRL-7250) -10.7% | outcome (HEK293) | max response (HaCat) 0.998% | outcome (KB-3-1) | outcome (NIH3T3 [1]) | Potency (HEK293T) | outcome (NIH3T3 [2]) inactive [at 17.4 µM] | Potency (C33A) | Potency (CAOV3) | Potency (CASKI) | Potency (Es-2) | Potency (HeLa)
